Source: PubChem
V-ATPase pH: regulators of yeast V-ATPase proton transport | S. cerevisiae, pHLuorin cytosolic pH fluorescence | response, % at 10 µM | actives 0.37% (n = 350,000) | AID 504577; in the data active = response mostly above about 7.3%, no sharp cut-off; inactive = mostly below about 5.4%; note: actives read high
NALP3 yeast inh: blocks the NALP3 inflammasome reconstituted in yeast | Yeast reconstituted NLRP3/ASC/caspase-1, beta-gal luminescence, 24 h | inhibition, % at 10 µM | actives 0.39% (n = 330,000);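 active = inhibition of 50% or more; inactive = inhibition below 50%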;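 note: plate controls were induced DMSO wells for no effect and uninduced yeast grown without galactose for full effect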
Rce1 inh: inhibitors of yeast Ras-converting enzyme; actives 0.27% (n = 290,000); Q03530; calls only; yeast membranes, quenched prenylated peptide cleavage fluorescence;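 active = fall in fluorescence gain of 50% or more versus controls, with final raw signal at or below 3038400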;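 note: plate controls were neutral control wells for no effect and wells lacking membranes for full effect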
NALP1 inh: inhibitors of NALP1 inflammasome in yeast; S. cerevisiae NALP1/ASC/caspase-1 growth, X-gal OD620, 72 h; inhibition, % at 10 µM; actives 0.61% (n = 280,000); AID 2071; in the data active = inhibition mostly above about 24%, no sharp cut-off; inactive = mostly below about 32%
PERK inhibitor: inhibitors of human PERK kinase; actives 0.17% (n = 220,000); CHO PERK-DD fusion, SEAP luminescence translation reporter; inhibition, % at 5.6 µM; AID 1416;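 active = inhibition above the mean inhibition of all tested compounds plus 3 SD, set separately per screening campaign, cut at about 2.9% in these data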;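 note: PERK kinase domain activated by AP20187 dimerizer at 100 nM; 0% = DMSO with dimerizer and 100% = rapamycin at 8.4 µM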
CR mimetic SO: lowers age-related superoxide in aged yeast cells | superoxide response (% of plate mean), % at 10 µM | actives 0.18% (n = 330,000) | S. cerevisiae aged cells, superoxide DHE fluorescence; active compounds read low;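 active = superoxide response under a set limit, about three screen SD below normal, cut at about 65% in these data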;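 note: yeast aged for seven days with compound at 30 °C before DHE staining; 100% = average MFI of all compound-treated wells on the plate with controls excluded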
An asterisk follows results filed as active; i = inactive; · = not tested or not shown; + = active, no number. Shown are actives, neighbours in structure and some others; about 1.6% of the full set was active somewhere.

SMILES	V-ATPase pH	NALP3 yeast inh	Rce1 inh	NALP1 inh	PERK inhibitor	CR mimetic SO
CCCC(c1nnnn1C(C)(C)CC)N(CCCO)Cc1cc2cc(C)cc(C)c2[nH]c1=O (stereo unspecified)	0	-12	i	19	-1	109
O=C(CC1(O)C(=O)N(C/C=C/c2ccccc2)c2ccccc21)c1ccccn1 (stereo unspecified)	5	6	+	6	-1	78
CC(C)(C)c1cc2cccnc2n1Cc1cccc(Cl)c1	2	12	i	46*	0	97
Nc1nonc1-n1nnc(C(=O)N/N=C/c2ccccc2)c1CSc1ccc(Cl)cc1	0	-10	+	16	0	110
Cc1nc2nc(CCNS(=O)(=O)c3ccc(Cl)cc3)cn2nc1C	13*	19	i	22	·	120
Cc1ccc(NC(=O)c2ccc3ccccc3n2)cc1S(=O)(=O)N1CCOCC1	-1	-43	i	39	0	103
CC1=C(C)C(C)=C(C#N)C(=C(C#N)C#N)N1	-2	23	+	7	0	107
Cc1c(/C=N/NC(N)=O)c2ccccn2c1C(=O)c1ccc(F)cc1	1	8	i	19	0	94
CSC[C@@H]1NC(=S)N(c2ccc(C)cc2)C1=O	-1	-1	i	76*	1	101
CCN1/C(=C/c2ccc3cc(C)ccc3[n+]2CC)Sc2cc(C)ccc21	7	·	·	35*	0	·
COc1ccc(-c2cc(C(=O)N/N=C/c3sccc3C)c3ccccc3n2)c(OC)c1	6	15	i	41*	-2	83
C#CCn1cc2c(c1-c1ccccc1)c(=O)n(C)c(=O)n2C	1	·	·	·	·	·
C[C@@H]1CN([C@@H](C)CO)C(=O)c2cc(NS(=O)(=O)c3ccc(F)cc3)ccc2O[C@@H](C)CCCCO[C@H]1CN(C)C(=O)NC1CCCCC1	0	·	·	·	·	·
CCCCNC(=S)NNC(=O)CCn1cc(C)cn1	-2	13	+	17	1	110
CCc1cc(C(=O)OC)c(NC(=O)CN2CCN(C(=O)c3ccco3)CC2)s1	-6	-3	i	12	·	111
COC(=O)CSc1nc2sc3c(c2c(=O)n1-c1ccc(OC)cc1)CCN(C)C3	-2	17	i	7	·	·
CCC(C)(C)NC(=O)Cc1ccccc1OC	-2	12	i	41*	0	99
CC(=O)Oc1[nH]c(=O)c2cccc3c2c1CCC3	4	·	·	·	·	·
COc1ccc(NC(=O)CN2CCN(S(=O)(=O)c3cccs3)CC2)cc1Cl	-2	12	·	·	·	98
CCCCOc1ccc(Cc2c(COCC)[nH]c(=S)[nH]c2=O)cc1	3	28	+	-9	0	95
c1ccc(Cn2ncc3c(NCc4ccco4)ncnc32)cc1	0	21	i	-12	0	93
CC(=O)c1nc2ccccc2n1S(=O)(=O)c1ccc(Cl)cc1	-8	-3	i	2	0	84
O=C(NNC(=O)c1ccc(-c2ccccc2)cc1)Nc1ccccc1F	0	4	i	11	·	98
CCCCCC(=O)Nc1ncc2c(n1)CC(c1cccs1)CC2=O (stereo unspecified)	-2	26	i	38*	0	105
Cc1ccc2c(c1)sc[n+]2Cc1ccccc1	-9	-13	+	3	-1	83
SMILES	V-ATPase pH	NALP3 yeast inh	Rce1 inh	NALP1 inh	PERK inhibitor	CR mimetic SO
Cc1cccc(-c2n[nH]nc2C2=CC(=O)CC(C)(C)C2)c1	-2	·	·	·	·	·
O=C(COC(=O)CCC1CCCC1)Nc1ccccc1Sc1ccccc1	-3	16	i	21	2.9*	85
O=C(CNC(=O)c1cccs1)N/N=C/c1ccco1	1	13	i	29*	0	91
CN(C)c1ccc(NS(=O)(=O)c2ccc(-c3csnn3)cc2)cc1	-1	20	·	43*	0	110
COc1ccccc1NC(=O)C(CC(C)C)NC(=O)C1CCCCC1 (stereo unspecified)	3	11	i	41*	0	104
CCc1ccc(NC(=O)C2CCCN2C(=O)NC2CCCCC2)cc1 (stereo unspecified)	8	7	i	7	·	97
Cc1ccc(C(=O)Nc2ccccc2C(=O)N2CC(C)OC(C)C2)cc1 (stereo unspecified)	-3	·	·	·	·	·
